# Where a name gives a salt, the structure may show the parent alone. Unmarked numbers belong to inactive results.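 Rule for the calls: active = score above 5; some higher scores were not called.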
# Test system: S. cerevisiae SK1 pCDA2-eGFP (USY613), sporulating
# Experiment: CDA2-GFP sporulation assay sensitivity score (z-score vs DMSO controls); higher = stronger inhibition of sporulation, active = hit call of the paper
row,Structure (SMILES),CDA2-GFP sporulation assay sensitivity score
1,"CC[C@@H]1C(=O)OC[C@@H]1Cc1cncn1C [Pilocarpine hydrochloride] (stock concentration (mM, diluted 1:100): 10)",1.83
2,"CN(Cc1cnc2nc(N)nc(N)c2n1)c1ccc(C(=O)N[C@@H](CCC(=O)O)C(=O)O)cc1 [Methotrexate] (stock concentration (mM, diluted 1:100): 14.6)",-2.22
3,"CC(C(O)c1ccc(O)cc1)N1CCC(Cc2ccccc2)CC1 (centres undefined) [Ifenprodil] (stock concentration (mM, diluted 1:100): 9.2)",16.1 (active)
4,"CN(C)CCc1c[nH]c2ccc(Cn3cncn3)cc12 [Rizatriptan benzoate] (stock concentration (mM, diluted 1:100): 10)",-0.91
5,"O=C(O[C@@H]1Cc2c(O)cc(O)cc2O[C@@H]1c1cc(O)c(O)c(O)c1)c1cc(O)c(O)c(O)c1 [Epigallocatechin gallate] (stock concentration (mM, diluted 1:100): 10)",-1.44
6,"CN(C)CCC=C1c2ccccc2COc2ccccc21 [Doxepin] (stock concentration (mM, diluted 1:100): 10)",18.2 (active)
7,"CC#C[C@]1(O)CC[C@H]2[C@@H]3CCC4=CC(=O)CCC4=C3[C@@H](c3ccc(N(C)C)cc3)C[C@@]21C [Mifepristone] (stock concentration (mM, diluted 1:100): 10)",9.91
8,"CC(C(=O)O)c1ccc(-c2ccccc2)c(F)c1 (centres undefined) [Flurbiprofen] (stock concentration (mM, diluted 1:100): 11.4)",-0.22
9,"CNCC[C@H](Oc1cccc2ccccc12)c1cccs1 [Duloxetine hydrochloride] (stock concentration (mM, diluted 1:100): 8.9)",16.3 (active)
10,"COC(=O)C1=C(C)NC(C)=C(C(=O)OCC(C)C)C1c1ccccc1[N+](=O)[O-] (centres undefined) [Nisoldipine] (stock concentration (mM, diluted 1:100): 10)",-0.05
11,"Nc1c2c(nc3ccccc13)CCCC2 [Tacrine hydrochloride] (stock concentration (mM, diluted 1:100): 9)",10.2 (active)
12,"O=C1N(c2ccccc2)c2ccccc2C1(Cc1ccncc1)Cc1ccncc1 (stock concentration (mM, diluted 1:100): 10)",0.26
13,"CCCN[C@H]1CCc2nc(N)sc2C1 [Pramipexole] (stock concentration (mM, diluted 1:100): 10)",-1.03
14,"O=C1CCc2ccc(OCCCCN3CCN(c4cccc(Cl)c4Cl)CC3)cc2N1 [Aripiprazole] (stock concentration (mM, diluted 1:100): 10)",-0.09
15,"OC[C@H]1O[C@@H](n2cnc3c(N[C@H]4CCC[C@@H]4O)ncnc32)[C@@H](O)C1O (some centres undefined) (stock concentration (mM, diluted 1:100): 10)",2.98
16,"CN1CCCC(n2nc(Cc3ccc(Cl)cc3)c3ccccc3c2=O)CC1 (centres undefined) [Azelastine hydrochloride] (stock concentration (mM, diluted 1:100): 9.1)",0.63
17,"NC(N)=NC(=O)c1nc(Cl)c(N)nc1N (stock concentration (mM, diluted 1:100): 8.2)",6.05 (active)
18,"C[C@@H]1O[C@@H](OC[C@H]2O[C@@H](Oc3c(-c4ccc(O)c(O)c4)oc4cc(O)cc(O)c4c3=O)[C@H](O)[C@@H](O)[C@@H]2O)[C@H](O)[C@H](O)[C@H]1O [Rutin] (stock concentration (mM, diluted 1:100): 10)",-0.59
19,"CC(C)(C#N)c1cc(Cn2cncn2)cc(C(C)(C)C#N)c1 [Anastrozole] (stock concentration (mM, diluted 1:100): 10)",3.64

# Source: the supplement of paper PMC3414501
